Results published in PubChem BioAssay AID588852 (The Scripps Research Institute Molecular Screening Center, 2011).
The campaign covered roughly 360,000 compounds. About 4,600 (1.3%) were called active. Shown is part of a subset that was picked to be rich in actives. A number with no mark means an inactive call.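 Rule for the calls: active = percent inhibition above its own plate's cutoff, namely the mean of that plate's compound wells plus 3 SD; inactive = the rest.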

The compounds below were run against Muscarinic acetylcholine receptor M1 (Homo sapiens) (UniProt P11229) (assay: CHRM1 blockers of acetylcholine calcium response – CHO-K1 cells, Fluo-8 calcium fluorescence, 1536-well, primary screen (AID 588852;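 note: peak over basal fluorescence ratio during 140 s after agonist addition; 0% = ACh EC80 plus DMSO and 100% = DMSO alone without agonist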)). Conditions: CHO-K1 hM1, Fluo-8 calcium fluorescence, ACh EC80 antagonist; at 3 µM; stronger effect = higher value.
Sequence of Muscarinic acetylcholine receptor M1 (Homo sapiens) (P11229 whole entry, looked up): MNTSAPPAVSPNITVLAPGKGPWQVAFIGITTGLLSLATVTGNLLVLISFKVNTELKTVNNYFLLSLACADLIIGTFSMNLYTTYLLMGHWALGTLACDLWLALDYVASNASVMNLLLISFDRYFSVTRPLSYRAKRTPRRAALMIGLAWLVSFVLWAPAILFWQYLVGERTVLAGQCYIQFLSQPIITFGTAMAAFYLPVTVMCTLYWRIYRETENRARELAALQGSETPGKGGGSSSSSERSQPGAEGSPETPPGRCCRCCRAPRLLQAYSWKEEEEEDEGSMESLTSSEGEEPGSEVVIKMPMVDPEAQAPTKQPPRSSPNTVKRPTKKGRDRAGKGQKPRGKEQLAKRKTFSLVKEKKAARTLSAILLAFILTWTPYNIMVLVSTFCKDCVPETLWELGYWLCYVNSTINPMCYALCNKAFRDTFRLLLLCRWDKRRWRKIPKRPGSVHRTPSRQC
Work on `CCN(CC)c1ccc(NC(=O)CN2CCN(c3ccccn3)CC2)cc1` yielded an inhibition of -1.84%. For `CC(=O)Nc1cccc(Nc2ccc(C#N)cc2)c1`, the inhibition was -8.06%. In the case of `COc1ccc(C[C@H]2CN3C(=NC[C@H]3C)N2CCNC(=O)CCC2CCCCC2)cc1`, the inhibition is reported as 38.6% (active). In the case of `CC/C(=N\NC(=S)NC(C)C)c1ccc(OC(F)F)cc1`, the inhibition is reported as 8.57%. In the case of `CC(=O)c1c(C)[nH]c(C(=O)COC(=O)c2cccc(S(=O)(=O)N(C)c3ccccc3)c2)c1C`, the inhibition is reported as 57% (active). Compound `CN(C)/C=C(\C#N)C(=O)c1cccnc1Oc1ccc(F)cc1F` has an inhibition of -0.88%. Compound `COc1ccccc1N1CCN(c2ncnc3sc(C)c(-c4ccccc4)c23)CC1` has an inhibition of -8.38%. With `COc1cc(C(=S)NC2CCCCC2)ccc1O` the inhibition was 99.6% (active). `O=C(NCC1CCCO1)c1ccccc1-c1nc(-c2ccccc2Cl)no1` (stereo not drawn) showed an inhibition of 6.15%. In the case of `C=Cn1cc[n+](CC(=O)c2ccc(OC)c(OC)c2)c1`, the inhibition is reported as 8.24%. In the case of `CCCn1c(C2CCCN2c2nc(-c3ccc(C)cc3)cs2)nc2cc(Cl)c(N3CCCCC3)cc21` (stereo not drawn), the inhibition is reported as -10.7%. Compound `O=S1(=O)CC(N2CCN(CCO)CC2)CN1C1CCCC1` (stereo not drawn) has an inhibition of -4.22%. `CCOc1ccc(CCN2C(=S)N([C@@H](CC(C)C)CN3CCC[C@@H]3CN3C(=S)NC[C@@H]3Cc3ccc(O)cc3)C[C@@H]2Cc2ccc(O)cc2)cc1` showed an inhibition of -5.61%. Compound `COc1cc(C(=O)NCc2ccc3c(c2)cc(C)n3C)cc(OC)c1OC` has an inhibition of -1.03%. For `O=C(Nc1cccc(Cl)c1N1CCOCC1)c1cccnc1`, the inhibition was -2.23%. In the case of `Cc1onc(-c2ccccc2Cl)c1C(=O)OCc1nnc(-c2ccccc2)o1`, the inhibition is reported as 1.39%. `N#C/C(=C/c1ccc(N2CCOCC2)o1)C(=O)N1CCOCC1` gave an inhibition of -3.41%. With `CN(C)CCCO/N=C(\c1ccccc1)c1ccncc1` the inhibition was 34.6% (active). With `CC(C(=O)c1ccc(-c2ccccc2)cc1)[n+]1cccc(Br)c1` (stereo not drawn) the inhibition was 35.1% (active). For `CC(C)c1ccc(NC(=O)Cn2ncc3ccccc32)cc1`, the inhibition was -20.8%. For `Cc1ccc(C(=O)Nc2ccc3c(c2)OCCO3)cc1S(=O)(=O)N1CCOCC1`, the inhibition was -13.2%. In the case of `Cc1cc2cc(CNC(=O)c3ccc(S(=O)(=O)N4CCOCC4)cc3)ccc2[nH]1`, the inhibition is reported as 59.4% (active). Compound `Cc1cc(OC(=O)c2ccc(Cl)cc2)cc(=O)n1C` has an inhibition of -25.4%. Work on `COc1ccccc1N(C)S(=O)(=O)c1ccc(C(=O)N2CCC(C(N)=O)CC2)cc1` yielded an inhibition of -7.95%. With `O=C(O)C(c1cccs1)C1(O)CCCCC1` (stereo not drawn) the inhibition was -1.29%. `CCc1noc(C)c1C(=O)N1CCCSC1=Nc1ccccc1OC` gave an inhibition of 3.24%. For `C/C=C/c1ccc(OCCCCN2CCC(C)CC2)c(OC)c1`, the inhibition was 10.4%. Work on `CC(C)(C)Cc1c(C2CCCCC2)nc2ccc(Br)cn12` yielded an inhibition of -23.6%. `COc1ccc(-c2cc(C(=O)NCCCN3CCCC3=O)c3ccccc3n2)cc1OC` showed an inhibition of 19.9%. `Cc1ccc(Sc2ccc(NC(=O)c3ccc(F)cc3)cc2C#N)cc1` gave an inhibition of 9.62%. With `CCN(CCCNC(=O)c1ccc2c(c1)NC(=O)CN2C)c1cccc(C)c1` the inhibition was 8.18%. With `Cc1nc2c(OCC(=O)C(C)(C)C)cccn2c1N(C)Cc1cccs1` the inhibition was -8.77%. In the case of `Cc1ccc(C(=O)NCC(c2cccs2)N(C)C)cc1S(=O)(=O)N1CCOCC1` (stereo not drawn), the inhibition is reported as 50.7% (active). `N/C(=N\OC(=O)Nc1ccccc1)c1ccno1` was tested, and the inhibition was -25%. Compound `COc1ccc(S(=O)(=O)Nc2cccnc2)c(Cl)c1Cl` has an inhibition of 9.26%. `COc1ccc(C2CC(c3cccs3)=NN2C(=O)CSc2nnc(N)s2)cc1OC` (stereo not drawn) was tested, and the inhibition was 48.8% (active). `CCSc1nc2sc3c(c2c(=O)[nH]1)CC(C)(C)OC3` showed an inhibition of -5.74%. Compound `CC1=C(C(=O)N(C(C)C)C(C)C)CC(CC(=O)NCCCCc2ccccc2)C(=O)N1CCC1=CCCCC1` (stereo not drawn) has an inhibition of -20.5%. In the case of `NC(=O)c1nsc(C(=O)N(CC(=O)NCc2ccc(F)cc2)Cc2ccco2)c1N`, the inhibition is reported as -9.5%. For `COc1cc(OC)c(C2=NOC(C(=O)Nc3c(C)n(C)n(-c4ccccc4)c3=O)C2)cc1Cl` (stereo not drawn), the inhibition was -4.11%. For `CSCCC(NC(=O)COc1ccccc1)C(=O)Nc1ccc(C)cc1` (stereo not drawn), the inhibition was -7.4%. `CCCCCCC(O)(CCN1CCCCC1)c1ccccc1` (stereo not drawn) was tested, and the inhibition was 98.8% (active). In the case of `Cc1nc2nc(C)c(NS(=O)(=O)c3ccc(C(C)(C)C)cc3)c(=O)n2[nH]1`, the inhibition is reported as 20.2% (active). With `FC(F)(F)Oc1ccc(-c2cn3cccnc3n2)cc1` the inhibition was 12.5%. `COC(=O)[C@]1(S(=O)(=O)c2ccccc2)C[C@@H]2ON=C(c3ccc(OC)cc3)[C@@H]2C1` was tested, and the inhibition was -7.9%. `CC(=NNC(=O)c1ccc2nc[nH]c2c1)c1ccc(Br)cc1` was tested, and the inhibition was 35.2% (active). `CN(C)Cc1ccccc1C1(O)c2ccccc2CSc2ccccc21` (stereo not drawn) gave an inhibition of 20.6%. Work on `Nc1nc2c(ncn2[C@@H]2O[C@H](CNCc3ccc(OCCCN4CCOCC4)cc3)[C@@H](O)[C@H]2O)c(=O)[nH]1` yielded an inhibition of -12.3%. In the case of `O=C(c1ccccc1Oc1ccccc1)N1CCN(c2ccc(F)cc2)CC1`, the inhibition is reported as 4.1%. Compound `CCC(C)C(CO)NC(=O)/C=C/[C@H]1O[C@@H](n2cnc3c(NC(=O)c4ccccc4)ncnc32)[C@H](O)[C@@H]1O` (stereo partly drawn) has an inhibition of 3.77%. With `CCCOc1ccc(F)cc1-c1cc(C(=O)Nc2ccc(F)cc2)[nH]n1` the inhibition was 34.5% (active). `O=C(CNS(=O)(=O)c1ccc2ccccc2c1)Nc1ccc(F)c(F)c1F` gave an inhibition of -2.2%. For `COc1ccc(C(c2nnnn2C2CCCC2)N2CCN(C/C=C/c3ccccc3)CC2)cc1` (stereo not drawn), the inhibition was 48.7% (active). For `Cn1cccc1C(=O)NNC(=O)COc1ccc(Br)cc1`, the inhibition was -13%. `O=C(NC1CC1)C1=C[C@H](c2coc3ccccc3c2=O)C[C@H](OCCCCO)O1` was tested, and the inhibition was -2.15%. For `COc1ccccc1C(=O)Nc1ccnn1C1CCN(Cc2cnn(C)c2)CC1`, the inhibition was -12.3%. Compound `COc1ccc(NC(=O)COC(=O)C2COc3ccccc3O2)cc1` (stereo not drawn) has an inhibition of -2.48%. In the case of `COc1ccc(CCNC2=C(Cl)C(=O)N(Cc3ccccc3)C2=O)cc1OC`, the inhibition is reported as 13.4%. In the case of `COc1ccc([N+](=O)[O-])cc1C1NN=C(c2cccc3ccccc23)S1` (stereo not drawn), the inhibition is reported as -11%. For `CCOCCCNS(=O)(=O)Cc1ccccc1`, the inhibition was -12.6%. For `O=S(=O)(c1cccc(Cn2nnc(-c3ccc(F)cc3)n2)c1)N1CCOCC1`, the inhibition was 27.1% (active). Work on `Cc1ccc(NC(=O)[C@H](Cc2ccccc2)NC(=O)CC[C@H]2O[C@@H](n3ccc(=O)[nH]c3=O)[C@H](O)[C@@H]2O)cc1C` yielded an inhibition of -1.88%. Work on `C[C@H]([C@@H](O)[C@@H](O)[C@@H](C)C(C)(C)C)[C@H]1CC[C@H]2C3CC[C@H]4C[C@H](OS(=O)(=O)O)[C@@H](OS(=O)(=O)O)C[C@]4(C)[C@H]3CC[C@]12C` (stereo partly drawn) yielded an inhibition of -9.61%. `Cc1ccc(O)c(NC(=S)NC(=O)COc2ccc(Br)cc2)c1` was tested, and the inhibition was 34.7% (active). `O=S1(=O)CCN(Cc2ccccc2)CC1` gave an inhibition of -8.4%. `CC(=O)N[C@H]1[C@H]([C@H](O)[C@H](O)CO)OC(C(=O)O)=C[C@@H]1O` showed an inhibition of -23.4%. `O=C(O)C1C2C=CC(O2)C1C(=O)NCCc1cccc(Cl)c1` (stereo not drawn) showed an inhibition of -2.69%. `CCN1CCN(CCNC(=O)c2ccc3c(c2)NC(=O)/C(=C\c2cccc(Cl)c2)S3)CC1` was tested, and the inhibition was 3.02%. `COc1cccc(OC)c1C(=O)N1CCN(Cc2ccccc2F)CC1` gave an inhibition of -1.36%. For `OC[C@@H]1CN(Cc2cccs2)C[C@H](n2cnc3c(NC4CCCC4)ncnc32)O1`, the inhibition was -11.8%. Compound `O=C(NCc1cccnc1)c1nc(-c2cccs2)no1` has an inhibition of -2.8%. For `NC(=O)C1=C[C@@H](c2csc3ccccc23)C[C@@H](OCc2ccc(CO)cc2)O1`, the inhibition was -1.54%. Compound `CCS(=O)(=O)Nc1ccc(C2=NN(S(=O)(=O)c3ccc(F)cc3)C(c3ccco3)C2)cc1` (stereo not drawn) has an inhibition of -7.75%. For `CC(=O)NC(CC(=O)Nc1cccc(S(=O)(=O)N2CCCC2)c1)c1ccccc1` (stereo not drawn), the inhibition was 3.34%. `Cc1nccn1-c1ccc(NC(=O)[C@H]2O[C@@H](n3cnc4c(N)ncnc43)[C@H](O)[C@@H]2O)cc1` was tested, and the inhibition was -16.5%. In the case of `CC(=O)c1cccc(NC(=O)C2CCN(C(=O)c3ccccc3Cl)CC2)c1`, the inhibition is reported as -5.19%. Compound `O=C(CCS(=O)(=O)c1ccccc1Cl)Nc1ccc(S(=O)(=O)Nc2ncccn2)cc1` has an inhibition of -5.9%. With `CN(C)c1ccc(/C=C2\NC(=S)N(Cc3ccccc3)C2=O)cc1` the inhibition was 68.3% (active). Compound `CCCC(O)(c1ccc(OC)cc1)C(CN(C)C)c1ccccc1` (stereo not drawn) has an inhibition of -7.01%. In the case of `O=C(Nc1cccc(Cl)c1N1CCOCC1)c1ccc2c(c1)OCCO2`, the inhibition is reported as -6.53%. `Oc1ccccc1N1CCN(c2ncnc3sc(-c4ccccc4)cc23)CC1` was tested, and the inhibition was 25.7% (active). `CSCCC(NC(=O)c1ccccc1)C(=O)N1CCCCCCC1` (stereo not drawn) showed an inhibition of -10.3%. Work on `Cc1ccc(C)c(NC(=O)C(OC(=O)c2ccc(C)s2)c2ccccc2)c1` (stereo not drawn) yielded an inhibition of -2.69%. `COc1ccc(/C=N/NC(=O)C(C)N(c2ccc(OC)cc2)S(C)(=O)=O)cc1` (stereo not drawn) gave an inhibition of 3.35%. Compound `CCc1nc2c(OCc3ccc(F)c(F)c3)cccn2c1N(C)C(=O)c1ccco1` has an inhibition of -7.6%. In the case of `S=C(Nc1ccccc1)Nc1ccc2ccccc2c1`, the inhibition is reported as -3.01%. Compound `O=Cc1cn(CCOc2ccc(F)cc2)c2ccccc12` has an inhibition of 7.49%. For `CC(C)c1ccc(N2CC(C(=O)Nc3nccs3)CC2=O)cc1` (stereo not drawn), the inhibition was 12.6%.
